Here are results for 40 compounds from PubChem BioAssay.

Each structure is given as a SMILES string. A number with no mark means an inactive call. No rule for the calls is given here.

In this assay the target is Pantothenate synthetase (Mycobacterium tuberculosis (strain ATCC 25618 / H37Rv)) (UniProt P9WIL5). The assay is described as follows: Recombinant Mtb pantothenate synthetase (PanC) inhibitors, coupled enzyme, confirmatory (AID 375).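 Also: 0% = full reaction with vehicle and 100% = no enzyme background.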 To be noted: coupled enzyme assay; at 10 µM, active compounds read high.
Pantothenate synthetase (Mycobacterium tuberculosis (strain ATCC 25618 / H37Rv)), sequence (P9WIL5 whole entry, looked up): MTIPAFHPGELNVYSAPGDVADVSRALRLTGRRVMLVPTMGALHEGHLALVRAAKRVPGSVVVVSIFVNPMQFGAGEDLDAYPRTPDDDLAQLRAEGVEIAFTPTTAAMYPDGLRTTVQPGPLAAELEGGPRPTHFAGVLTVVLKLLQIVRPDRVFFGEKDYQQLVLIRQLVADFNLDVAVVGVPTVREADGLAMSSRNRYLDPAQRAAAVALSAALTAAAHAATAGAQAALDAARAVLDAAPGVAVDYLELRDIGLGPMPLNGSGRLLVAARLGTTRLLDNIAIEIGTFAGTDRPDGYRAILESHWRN
For the compound `O=C(O)CCC1(C(=O)O)OCCc2ccccc21` (stereo not given), the inhibition (usually how much of the control response was suppressed) is 8%.
In the case of `Fc1cccc(-c2cc3nc4c(c(N5CCN(c6cnccn6)CC5)n3n2)CCCC4)c1` it was 0%; in that of `Cc1c(C(=O)O)oc2ccc(S(=O)(=O)NCc3ccccc3)cc12`, 0%; in that of `CN(C)c1nc(Oc2ccc(N)cc2)nc(N(C)C)n1`, 0%.
In the case of `CCOC(=O)CCC(=O)O[C@H]1[C@H](O[C@@H]2[C@@H](C)[C@H](O[C@H]3C[C@@](C)(OC)[C@@H](O)[C@H](C)O3)[C@@H](C)C(=O)O[C@H](CC)[C@@](C)(O)[C@H](O)[C@@H](C)C(=O)[C@H](C)C[C@@]2(C)O)O[C@H](C)C[C@@H]1N(C)C` it was 0%.
For `O=C(c1ccco1)N1CCN(C(=O)c2ccc(Cn3cc(Br)cn3)o2)CC1`, the inhibition is 4%.
In the case of `Cn1c(=O)n(C)c2cc(NC(=O)C(F)(F)F)ccc21` it was 0%.
As for `COC(=O)[C@@H](NC(=O)NCc1ccccc1Cl)C(C)C`, the figure is 0%; as for `COc1cccc(NC(=O)COc2ccccc2C(N)=O)c1`, 0%.
With `CCC(C)(C)n1nnnc1C(c1ccccc1OC)N1CCSCC1` (stereo not given), the inhibition was 5%.
For the compound `COc1nc(OC)nc(N2CCC(C(=O)NC3CCCCCC3)CC2)n1`, the inhibition is 11%.
As for `COc1ccc(NC(=O)CN(c2cc(C)cc(C)c2)S(=O)(=O)c2c(C)noc2C)cc1OC`, the figure is 0%; as for `Cc1onc(-c2c(Cl)cccc2Cl)c1C(=O)N1CCc2ccccc21`, 0%.
In the case of `COc1ccccc1NC(=O)N(Cc1ccco1)Cc1cc2cccc(C)c2[nH]c1=O` it was 2%.
As for `Cn1c(SCc2nnc3n2CCCCC3)nc2ccccc21`, the figure is 0%; as for `N#Cc1ccc(COC(=O)Cn2nnc(-c3ccccc3)n2)cc1`, 0%; as for `CCOc1ccccc1C1CC(=O)Nc2cc3c(cc21)OCO3` (stereo not given), 0%.
With `CN(C)S(=O)(=O)N1CCN(C(=O)N(c2ccccc2)c2ccccc2)CC1`, the inhibition is 0%.
As for `Nc1nnnn1/N=C/c1ccccc1OCc1ccccc1`, the figure is 0%; as for `CCCc1cc(=O)oc2c(C)c3occ(C)c3cc12`, 1%; as for `Cc1ccc(NC(=O)C2CCCN2C(=O)Oc2ccccc2)cc1` (stereo not given), 1%.
In the case of `NCCCCCc1nnc(SC/C=C/c2ccccc2)o1` it was 0%; in that of `COC(=O)c1ccccc1NC(=O)C1CC(=O)N(c2ccc(F)cc2)C1` (stereo not given), 20%.
Regarding `COc1ccc(-c2coc3cc(O)cc(O)c3c2=O)cc1`, the inhibition is 5%.
As for `COc1cccc(-n2nnnc2SCC(=O)NCc2ccco2)c1`, the figure is 0%; as for `CSc1ccccc1NS(=O)(=O)c1ccccc1`, 3%; as for `CCCNC(=O)NS(=O)(=O)c1ccc(Cl)cc1`, 5%.
In the case of `CCc1ccc(N2CC(C(=O)OCC(=O)Nc3cc(C)on3)CC2=O)cc1` (stereo not given) it was 0%; in that of `COc1ccc(CCNS(=O)(=O)c2ccc3c(c2)CCN3C(=O)CCC(=O)O)cc1OC`, 0%.
As for `Cn1c(SCc2ccccc2)nnc1C1CCCNC1` (stereo not given), the figure is 0%.
With `Cc1sc2nc(SCC(=O)NCc3ccco3)n(CCc3ccccc3)c(=O)c2c1C`, the inhibition is 0%.
As for `Cc1cccc(-n2nnnc2SCc2csc(-c3ccccc3)n2)c1`, the figure is 0%; as for `CCOc1ccc(CSC(CC(=O)O)C(=O)O)cc1` (stereo not given), 6%; as for `O=C(OCC#CCSc1nc2ccccc2s1)c1ccco1`, 3%.
In the case of `C/C(=C\C(=O)c1ccc(F)cc1)Nc1ccc(N2CCOCC2)cc1` it was 0%; in that of `CCC(=O)O[C@@H]1CC(=O)O[C@H](C)CC=CC=C[C@@H](O)[C@H](C)C[C@H](CC=O)[C@H](O[C@H]2O[C@H](C)[C@@H](O[C@H]3C[C@@](C)(O)[C@@H](OC(=O)CC)[C@H](C)O3)[C@H](N(C)C)[C@H]2O)[C@H]1OC`, 4%.
In the case of `CCOC(=O)c1sc(NC(=O)CSc2nc3c(cc2C#N)CCC3)c(C#N)c1C` it was 10%; in that of `CCOc1ccc(-c2cc(C(=O)N3CCN(c4ccccn4)CC3)c3ccccc3n2)cc1`, 2%.
As for `Cc1cccc(-n2c(SCc3cc(=O)n4ccsc4n3)nc3ccccc32)c1`, the inhibition is 0%.
Take `CCOC(=O)N1CCN(C(=O)c2c(-c3ccccc3)noc2C)CC1`: the inhibition is 0%.
